This note sets out measurements from PubChem BioAssay (NCATS).

Structures are written as SMILES. Results filed as inconclusive are left out. The source made the active and inactive calls. Calls come from the whole dose curve.

Test [1] in a line: Primary qHTS for Huh7 cytotoxicity: counterscreen for inhibitors of MERS-S pseudotyped particle cell entry (AID 1479147). The conditions noted are these: cell viability read-out; series mostly up to 57.1 µM. For orientation: Quantitative high-throughput screening tests each substance at several concentrations.
Test [2] is described as follows: Primary qHTS for inhibitors of MERS-S pseudo-typed particle cell entry (AID 1479149). Note: nearly all actives have a fitted effect of over 60% in size. Note: potency is the fitted concentration of half-maximal effect. The conditions noted are these: MERS-S pseudotyped particle entry, luciferase; series mostly up to 57.1 µM.
A short description of test [3]: Primary qHTS for Vero E6 cytotoxicity: counterscreen for inhibitors of SARS-S pseudo-typed particle cell entry (AID 1479150). The conditions noted are these: cell viability; series mostly up to 57.1 µM.

In the case of `CCOC(=O)C1=C[C@@H](OC(CC)CC)[C@H](NC(C)=O)[C@@H](N)C1`, the Potency result in test [1], in test [2] and in test [3] was “inactive” throughout.
Turning to `CNCCCCOc1ccccc1Cc1ccccc1`, the Potency entry in test [3] is “inactive”.
Turning to `CN(C)c1ccc2nc3ccc(=[N+](C)C)cc-3sc2c1`, the Potency in test [2] was 7.08 µM (active).
